Experimental findings from PubChem BioAssay AID2685 (National Center for Advancing Translational Sciences (NCATS), 2010) are described below.

Out of some 320,000 compounds screened, about 2,100 (0.66%) were called active. Roughly 53% stayed inconclusive and do not appear here. Calls come from the whole dose curve; as a rule, active = well fitted inhibition curve with a large enough effect in the signal ratio, with a control signal flat (not every such curve was filed as active); inconclusive = small, poorly fitted or top-dose-only effect, or effect the other way, or a change in a side signal; inactive = flat fitted curve, though single readings scatter; the % refers to the signal ratio. What follows is part of a selection rich in actives, with near analogues and random picks from the rest.
Potency is the fitted concentration of half-maximal effect.

The assay in a line: qHTS Assay for Lipid Storage Modulators in Drosophila S3 Cells.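 For cell number change: cells counted by Cell Tracker Red CMTPX staining in the red channel.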 For lipid storage change, negative = inhibition: % is set by controls: 0 for no effect and ±100 for the full control effect. The settings on record: BODIPY lipid droplet fluorescence, 18-24 h, cells fed with added oleic acid; cell number change: measured here: cell count max response; series mostly up to 46.1 µM. The method in brief: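 Laser-scanning cytometry quantifies lipid droplet accumulation (500–530 nm total intensity; droplet/cell object ratio) in oleic acid-fed (400 uM added) Drosophila S3 cells treated with a concentration series. 20 uM Triacsin C defined 100% inhibition.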
As for `Cc1cc2c3c(ccc(C)c3n1)N=CN2c1ccccc1`, the Potency entry is “inactive”.
As to `COC(=O)c1sc2ncccc2c1OCc1ccccc1Cl`, the Potency result was “inactive” and the cell number change came out at -10.8%.
Regarding `COCCCNC(=O)CC(NS(=O)(=O)c1ccc(Cl)cc1)c1ccco1` (configuration not stated), the Potency was 32.6 µM (active).
With `Cc1ccc(NC(=O)Cn2c(O)c(N=NC(N)=O)c3ccccc32)cc1`, the Potency result is “inactive” and the cell number change was determined as -8.5%.
In the case of `CCC(C)(C)n1nnnc1C(c1cccnc1)N1CCN(c2cccc(C(F)(F)F)c2)CC1` (configuration not stated), the Potency entry was “inactive” and the cell number change is -8.43%.
The like results for `CCn1nc(C)cc1C(=O)NC1CCCc2c1cnn2-c1ccc(C)c(C)c1` (configuration not stated) were, in that order, “inactive” and -8.5%.
The like results for `CCCCC[C@H](O)/C=C/[C@@H]1[C@@H](C/C=C\CCCC(=O)OC)[C@@H](O)C[C@H]1O` were, in that order, “inactive” and 2.9%.
Taken in the same sequence, the figures for `O=C1C2CCCN2C(c2cccs2)N1c1ccc(F)cc1` (configuration not stated) were “inactive” and -1.44%.
With `CN1/C(=C\C(=O)C(F)F)C(C)(C)c2ccccc21`, the Potency entry was “inactive”.
With `CCOC(=O)CSc1[nH]c(=O)cc(C)c1C#N`, the Potency entry is “inactive” and the cell number change is 23.9%.
Taken in the same sequence, the figures for `COc1cccc(NC(=O)CC2C(=O)NC3CCCCC3N2C(=O)c2ccc(F)cc2)c1` (configuration not stated) were “inactive” and 36.9%.
Taken in the same sequence, the figures for `NC(=O)Cn1nc([N+](=O)[O-])nc1Oc1ccc(Br)cc1` were “inactive” and -1.14%.
Taken in the same sequence, the figures for `Cc1ccc(-c2cc(C(F)F)n3ncc(C(=O)N4CCc5ccccc5C4)c3n2)cc1` were “inactive” and 3.7%.
Consider `O=C(O)c1cccc(NC(=O)C2CC(=O)N(Cc3ccccc3)C2)c1` (configuration not stated), for which the Potency was 4.61 µM (active) and the cell number change was -0.647%.
With `N#CN=C1CCCCCN1CC(N)=O`, the Potency was 0.731 µM (active) and the cell number change was -10.9%.
Taken in the same sequence, the figures for `Cc1cccc(OCC(=O)N2CCN(C(=O)c3ccc([N+](=O)[O-])cc3)CC2)c1` were “inactive” and 2.07%.
Taken in the same sequence, the figures for `O=C(CCN1C(=O)[C@@H]2Cc3ccccc3CN2C1=O)N[C@H](C(=O)O)c1ccccc1` were “inactive” and 8.94%.
Regarding `COc1ccccc1CN1CCSCC1`, the Potency was 23.1 µM (active) and the cell number change was -20%.
Taken in the same sequence, the figures for `CCc1ccccc1NC(=O)COC(=O)c1cccs1` were “inactive” and -3.91%.
For the compound `O=C(Nc1ccc(S(=O)(=O)N2CCOCC2)cc1)c1ccco1`, the Potency entry was “inactive”.
In the case of `CCc1cc(C(=O)OC)c(NC(=O)CC2Nc3cc(C)c(C)cc3NC2=O)s1` (configuration not stated), the Potency result was “inactive” and the cell number change is -3.56%.
The like results for `CC(=O)NCCC1CCN(C(=O)C2CCC(=O)N(C3CCCC3)C2)CC1` (configuration not stated) were, in that order, “inactive” and 0.283%.
`CC1OC2(OC1C)C(=O)Nc1ccccc12` (configuration not stated): the Potency entry is “inactive”.
With `CN(C)S(=O)(=O)c1cccc(NC(=S)N2CCc3ccccc32)c1`, the Potency result was “inactive”.
Same read-out and setting: the same measure for `Cc1noc(C)c1CCC(=O)NC1CCCN(Cc2ccc(CC(C)C)cc2)C1` (configuration not stated): “inactive”.
Regarding `C=CCn1c(COc2cc(C)ccc2C(C)C)nnc1SCC(=O)c1c(N)n(C)c(=O)n(C)c1=O`, the Potency result was “inactive” and the cell number change was 25.2%.
For the compound `Cc1cc(=O)n2nc(N3CCCC(C(=O)NCc4ccccc4Br)C3)sc2n1` (configuration not stated), the Potency was 1.46 µM (active) and the cell number change was -27.4%.
The like results for `Cc1ccc(NC(=O)c2ccc(S(=O)(=O)N3CCC(C)CC3)cc2)cc1` were, in that order, “inactive” and 29.6%.
For the compound `CC(C)(C)C(=O)C1=C(O)C(=O)N(Cc2ccccc2)C1c1ccccc1F` (configuration not stated), the Potency entry was “inactive” and the cell number change was 0.73%.
As to `Cn1c(NC(=O)/C=C/c2c(F)cccc2Cl)cc(=O)n(C)c1=O`, the Potency result was “inactive” and the cell number change was determined as 12.8%.
The like results for `CC(C)(C)c1ccc(/C=N/NC(=O)C2CCCC2)cc1` were, in that order, “inactive” and -15.9%.
Take `COc1ccc(CCN(C)C(=O)C(CCSC)NC(=O)c2ccco2)cc1OC` (configuration not stated): the Potency was 2.31 µM (active) and the cell number change was -10.8%.
Taken in the same sequence, the figures for `C=CCc1ccccc1OCCn1nnc2ccccc21` were “inactive” and -12.8%.
The like results for `CC12CC3(C)CC(C)(C1)CC(C(=O)NCC(=O)O)(C2)C3` were, in that order, 1.46 µM (active) and -16.9%.
Take `CC(=O)c1c(C)[nH]c2ccccc2c1=O`: the Potency entry is “inactive” and the cell number change was found to be -9.21%.
In the case of `CCC(=O)NC1(C(F)(F)F)C(=O)Nc2c1c(=O)n(C)c(=O)n2C` (configuration not stated), the Potency entry is “inactive” and the cell number change is 7.51%.
The like results for `CC(C)(C)c1ccc(/C=C/C(=O)N2CCOCC2)cc1` were, in that order, “inactive” and -2.69%.
As to `COc1cccc(NC(=O)COc2ccc3c(c2)CCC3)c1`, the Potency entry was “inactive”.
With `O=C(CN1CCCCCC1)Nc1ccc([N+](=O)[O-])cc1Cl`, the Potency result is “inactive” and the cell number change was -17.1%.
For `Cc1cccc(NC(=S)NN2CCN(C)CC2)c1C`, the Potency entry was “inactive” and the cell number change was 19.2%.
Taken in the same sequence, the figures for `Cc1ccc(C(=O)NCCNC(=O)c2ccco2)cc1C` were “inactive” and 19.6%.
Consider `CCOC(=O)C1=C(C)NC(C)=C(C(=O)OCC)C1C(=O)OCC(=O)NC1(C#N)CCCCC1`, for which the lipid storage change, negative = inhibition was 18.2% [at 0.0737 µM] (inactive).
For `O=C(N1CCN=C1SCc1cccnc1)C12CC3CC(CC(C3)C1)C2`, the Potency entry was “inactive”.
Same read-out and setting: the same measure for `Cc1cccc(NC(=O)C2CCN(S(=O)(=O)c3cccs3)CC2)n1`: “inactive”.
In the case of `O=C(Nc1ccccc1Cl)c1ccccc1`, the Potency result is “inactive” and the cell number change was 0.403%.
Consider `Cc1ccc(C)c(OCC(=O)Nc2ccncc2)c1`, for which the Potency entry is “inactive” and the cell number change was found to be 4.4%.
As for `CC(CC(=O)N1CCN(c2cccc(Cl)c2)CC1)S(=O)(=O)c1ccc2c(c1)NC(=O)CO2` (configuration not stated), the Potency was 6.51 µM (active).
For `COc1ccc(OCC(=O)N/N=C/C2CC=CCC2)cc1` (configuration not stated), the Potency entry is “inactive” and the cell number change is -11.3%.
With `COc1ccc(S(=O)(=O)N2CCC(C(=O)NCC3CCCO3)CC2)cc1` (configuration not stated), the Potency entry was “inactive”.
As for `C=CCN(C(=O)c1csnn1)C(C(=O)NC1CCCC1)c1c(F)cccc1Cl` (configuration not stated), the Potency is 9.2 µM (active) and the cell number change was 0.427%.
